Six1-Eya2 inh – inhibitors of human Six1/Eya2 interaction | Q15475+O00167 | AlphaScreen GST-Six1/His-Eya2 binding, biochemical; active compounds read low | activity change, % (test concentration not listed) | 360,000 compounds, 0.56% hits | AID 651725; in the data active means activity change below about -65%; inconclusive means mostly about -30% to -63%; further: on the % scale 0 is the no-effect control and ±100 the full control effect
Target sequence (O00167 whole entry, looked up): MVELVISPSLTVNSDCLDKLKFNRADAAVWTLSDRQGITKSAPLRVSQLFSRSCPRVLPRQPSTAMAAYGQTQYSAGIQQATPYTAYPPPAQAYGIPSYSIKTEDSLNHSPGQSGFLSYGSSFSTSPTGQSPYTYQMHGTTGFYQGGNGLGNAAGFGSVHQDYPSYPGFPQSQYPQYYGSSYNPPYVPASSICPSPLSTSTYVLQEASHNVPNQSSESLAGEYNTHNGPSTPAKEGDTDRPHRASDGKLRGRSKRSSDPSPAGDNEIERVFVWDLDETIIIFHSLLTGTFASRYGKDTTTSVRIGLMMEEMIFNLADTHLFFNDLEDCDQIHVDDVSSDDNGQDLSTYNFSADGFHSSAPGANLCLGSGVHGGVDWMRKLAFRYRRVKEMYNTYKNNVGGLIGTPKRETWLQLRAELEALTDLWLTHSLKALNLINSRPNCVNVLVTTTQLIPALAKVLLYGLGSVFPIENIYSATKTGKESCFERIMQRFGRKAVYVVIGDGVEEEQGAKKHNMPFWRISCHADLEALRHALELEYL
Target sequence (Q15475 whole entry, looked up): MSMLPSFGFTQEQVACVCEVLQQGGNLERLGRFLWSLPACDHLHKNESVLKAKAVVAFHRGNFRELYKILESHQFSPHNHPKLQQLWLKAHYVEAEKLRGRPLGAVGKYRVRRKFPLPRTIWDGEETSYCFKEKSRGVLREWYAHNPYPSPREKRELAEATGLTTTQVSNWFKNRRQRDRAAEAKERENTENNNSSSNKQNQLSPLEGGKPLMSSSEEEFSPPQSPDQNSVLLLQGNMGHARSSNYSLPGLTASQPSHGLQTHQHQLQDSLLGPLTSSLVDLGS
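Homogeneous AlphaScreen proximity assay pairing GST-Six1 with His-tagged Eya2 (added as 5X mix: 250 nM and 500 nM) in 50 mM Tris pH 8.0, 300 mM NaCl, 1 mM TCEP. Glutathione donor and nickel acceptor beads; 1 h, 37 °C, dark.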
CtBP-E1A blk – blocks the CtBP interaction with E1A; AlphaScreen GST-E1A/His-CtBP binding, 1536-well; active compounds read low; activity change, % (concentration not given with the values); 340,000 compounds, 0.49% hits; AID 651724; in the data active means activity change below about -65%; inconclusive means mostly about -30% to -63%; further: on the % scale 0 is the no-effect control and ±100 the full control effect
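In 5 uL wells, 23 nL compound meets equimolar GST-E1A and His-CtBP (5X stock 125 nM each) for 2 h, 37 °C. Beads (5X, 50 ug/mL) then 1 h, 37 °C, dark.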
ATXN2 expr inh – inhibitors of ATXN2 expression. 360,000 compounds, 0.72% hits. Potency, µM (highest dose often 57 µM), inactives show at the highest dose activity change, negative = inhibition, actives largely listed as inhibitors. AID 1745845. HEK-293 ATXN2-luciferase reporter, luminescence, 24 h; further: potency means the concentration at half of the fitted maximal effect; on the % scale 0 is the no-effect control and ±100 the full control effect; nearly all actives have a fitted effect of over 55% in size
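ATXN2-luciferase reporter cells (luciferase flanked by upstream and downstream ATXN2 gene portions) were treated 24 h at 37 °C with compounds at up to 57 uM. SteadyGlo luminescence gave expression; GF-AFC fluorescence gave viability.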
TGFb inhibitor – inhibitors of TGF-b signaling | HepG2 CAGA-GFP TGF-b/SMAD3 reporter, GFP fluorescence, 18 h; TGF-beta stimulated, 500 pg/mL final | Potency, µM (highest dose often 46.1 µM), for inactives: at the highest dose activity, negative = inhibition, usual class: inhibitors | 410,000 compounds, 1.2% hits; further: potency means the concentration at half of the fitted maximal effect; on the % scale 0 is the no-effect control and ±100 the full control effect; nearly all actives have a fitted effect of over 65% in size
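GFP signal (ex488/em500-530) from TGF-beta-stimulated HEPG2 CAGA-GFP cells, 500 pg/mL final, 18 h at 37 degrees C in DMEM plus 1% FBS, normalized to unstimulated and DMSO-stimulated controls.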
HepG2 tox – counter-screen for TGF-b inhibitors: cytotoxicity in HepG2 cells | HepG2 CAGA-GFP viability, ATP luminescence, 18 h | 410,000 compounds, 0.76% hits | Potency, µM (series often up to 46.1 µM), without a hit: at the top dose activity change, negative = cytotoxicity, hits mostly cytotoxic | AID 588856; further: potency means the concentration at half of the fitted maximal effect
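CellTiter-Glo luminescence gave cytotoxicity after 18 hours at 37 degrees C. The cells were HepG2 CAGA-GFP in 1% FBS DMEM, stimulated with 500 pg/mL TGF-beta after compound addition. %Activity was normalised to no-cell wells (complete cell-killing) and DMSO (no toxicity), and curves were fitted and classified.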
ATXN viability – viability counter-screen for ATXN expression inhibitors | S2 cells (HEK-293 line with an ATXN2-luciferase reporter) viability, CellTiter-Fluor protease fluorescence, 24 h | Potency, µM (titrated, usually from 56.7 µM), most hits filed as cytotoxic | 400,000 compounds, 0.49% hits | AID 651635; further: potency means the concentration at half of the fitted maximal effect; nearly all actives have a fitted effect of over 40% in size
An asterisk follows results filed as active; i = inactive; ? = inconclusive; . = no result given; ! = not active in a repeat; [ ] = another dose, or the depositor's remark. Sampled rows, rich in hits. Any-hit rate of the full collection: about 2.8%. Unless noted, the call rests on the fitted dose curve; in most records, active means well fitted curve in the direction sought with a large enough effect; inconclusive means small, poorly fitted or top-dose-only effect, or another doubt; inactive means no such curve, though single readings can be large; an effect the other way counts as inactive or inconclusive.

SMILES | Six1-Eya2 inh | CtBP-E1A blk | ATXN2 expr inh | TGFb inhibitor | HepG2 tox | ATXN viability
CN(C)c1ccc(Nc2nc(N)c3ccccc3n2)cc1 | ? | ? | 5µM* | -2% | 13µM* | i
O=C(NCCN1CCOCC1)c1ccc2c(c1)N(Cc1c(F)cccc1Cl)C(=O)c1ccccc1S2 | -12 | -2 | ? | ? | -16% | i
CC(=O)Nc1ccc2cc3ccc(NC(C)=O)cc3nc2c1 | -10 | -10 | 7% | 57% | 13µM* | .
Oc1cccc(NC(=S)N=Nc2c(O)[nH]c3ccccc23)c1 | ? | -68* | 2% | ? | -7% | i
CCN(CC)C(=O)C1=C(C)N(Cc2ccc(C(C)(C)C)cc2)C(=O)C(CC(=O)NCC2CCCCC2)C1 (stereo not drawn) | 19 | 0 | ? | ? | -40% | 28µM*
CC(C)NC(=O)C1(C)CSCC(=O)N1CC(F)(F)F (stereo not drawn) | 15 | -17 | . | . | . | .
CCC[N+](C)(C)c1ccc(/C=C/c2ccncc2)cc1 | . | . | . | 44% | -33% | .
CC(C)(C)c1ccc(S(=O)(=O)N[C@H]2CC[C@@H](n3cc(C(=O)N4CCCC4)nn3)CC2)cc1 | . | . | . | . | . | i
CN(C)c1ccc(/C=C(\C#N)c2ccccn2)cc1 | 6 | 10 | 11µM* | 27% | -62% | i
Cc1ccc(Cc2c(-c3ccc(F)cc3)nc3c(C)cc(Br)cn23)cc1 | 0 | -7 | -17% | 13µM* | -62% | ?
CCc1ccccc1NC(=O)CN1C(=O)CCc2cc(S(=O)(=O)N3CCCCC3)ccc21 | . | . | 7% | -23% | -46% | i
O=C1C=C(Nc2ccccc2)c2ccccc2C1=O | 18 | -20 | ? | 3.2µM* | 3.5µM* | 28µM*
COc1cc(NS(=O)(=O)c2cc(Br)cc3c2N(C(=O)C2CC2)CC3)cc(OC)c1 | . | . | . | 2.2µM* | -23% | .
CCc1cc(-c2[nH]ncc2-c2ccc([N+](=O)[O-])cc2)c(O)cc1OC | -7 | -3 | -5% | 13µM* | -63% | i
COc1ccc(CNC(=O)c2ccc3c(c2)CCN3S(=O)(=O)c2ccc(Cl)cc2)cc1 | . | . | -3% | -17% | -3% | ?
CCOc1ccc(-c2cc(C(=O)NCCCN3CCN(CC)CC3)c3ccccc3n2)cc1 | -1 | 8 | -1% | 29% | 20µM* | ?
COc1cc(/C=C/C(=O)O[C@H]2CC[C@]34C[C@]35CC[C@]3(C)[C@@H]([C@H](C)CCC=C(C)C)CC[C@@]3(C)[C@@H]5CC[C@H]4C2(C)C)ccc1O | . | . | 7% | . | . | i
COc1ccnc2c1CCCCC2S(=O)c1nc2ccccc2[nH]1 (stereo not drawn) | . | . | 39% | . | . | i
Cc1ccc(C)c(CN2C[C@H](Sc3ccccn3)C[C@H]2C(=O)Nc2ccc3sc(C)nc3c2)c1 | . | . | . | . | . | i
CC1=C(C)/C(=N\OS(=O)(=O)c2ccc(C)cc2)C=CC1=O | 7 | 4 | ? | 2.8µM* | 4µM* | 8.9µM*
O=C(NCC1CCN(Cc2ccc(F)cc2)CC1)C1CCCN(c2ncnc3c2nc2n3CCCCC2)C1 (stereo not drawn) | 10 | . | . | 13µM* | -52% | ?
O=C(c1ccccc1-n1cccn1)N1CCOc2c(cc(-c3ncc(C(F)(F)F)cc3Cl)cc2OCC2CCCO2)C1 (stereo not drawn) | . | . | . | . | . | i
Cc1ccc(CSc2nnc(-c3ccccn3)n2Cc2cccs2)cc1 | 2 | 8 | ? | ? | -4% | ?
CC(C)OCc1cc(CN2CCN(c3ccccc3)CC2)c(O)c2ncccc12 | . | . | 1.3µM* | 2.2µM* | -36% | ?
CC1CCc2c(sc(NC(=O)CSc3ncn[nH]3)c2C#N)C1 (stereo not drawn) | -2 | 1 | 0.34µM* | -4% | -36% | i
SMILES | Six1-Eya2 inh | CtBP-E1A blk | ATXN2 expr inh | TGFb inhibitor | HepG2 tox | ATXN viability
COCc1cc(CN2CCN(C)CC2)c(O)c2ncccc12 | -92* | -93* | ? | 0% | -1% | ?
CC1=C(C(=O)N(C(C)C)C(C)C)CC(CC(=O)NC2CCCCC2)C(=O)N1Cc1ccc(C(C)(C)C)cc1 (stereo not drawn) | 3 | -3 | ? | ? | 13µM* | ?
CC[C@@H]1O[C@]2(C=C[C@@H]1C)C[C@H]1C[C@H](CC=C(C)[C@@H](O[C@@H]3C[C@H](OC)[C@H](O[C@@H]4C[C@H](OC)[C@H](O)[C@H](C)O4)[C@H](C)O3)[C@@H](C)C=CC=C3CO[C@@H]4[C@@H](O)C(C)=C[C@@H](C(=O)O1)[C@]34O)O2 | . | . | . | . | . | 16µM*
COc1cc(OC)c2cc(C(=O)N/N=C/c3cccc(OC)c3O)[nH]c2c1 | ? | -76* | 3.2µM* | ? | -22% | ?
Cc1cccc(OCCc2nnc(N)s2)c1C | 13 | -2 | -8% | 20µM* | -11% | i
O=C(c1cccnc1)C1CCCN(Cc2ccc3c(c2)CN(C(=O)c2cnccn2)CCO3)C1 (stereo not drawn) | . | . | . | . | . | i
Cc1ccc(C(=O)N/N=C/c2cn(Cc3ccccc3)c3ccccc23)cn1 | -3 | . | . | 1.6µM* | 0.56µM* | i
Cc1ccc(-c2nc(=Nc3ccccc3)sn2-c2ccccc2)cc1 | . | . | . | 3.5µM* | 4.5µM* | .
N=c1nc(-c2ccccc2)n(-c2ccccc2)s1 | . | . | . | -1% | -13% | .
Cc1cn(C)c(CC(=O)NCc2ccccc2Cl)c1C(=O)O | . | . | 5% | -7% | -9% | i
O=[N+]([O-])/C=C/c1cn(Cc2ccc(F)cc2)c2ccccc12 | -4 | -10 | ? | 7.9µM* | -59% | ?
Cc1nc([N+](=O)[O-])c(Sc2nc3ccc([N+](=O)[O-])cc3[nH]2)n1Cc1ccccc1 | -11 | 23 | -29% | -90% | 10µM* | ?
Cc1cc(/C=N/n2cnnc2)c(C)n1-c1ccc(OCc2ccccc2F)cc1 | -26 | 2 | ? | 11µM* | 13µM* | i
CC(=O)Nc1ccc(S(=O)(=O)NC2(C(F)(F)F)C(=O)Nc3c2c(=O)[nH]c(=O)n3Cc2cccnc2)cc1 (stereo not drawn) | -7 | 7 | -15%[11.3 µM] | 20% | 2.8µM* | i
O=C(Nc1cccc(-c2nn[nH]n2)c1)c1ccc(Cl)s1 | ? | ? | 5% | -2% | 0% | i
O=c1[nH]c(=O)n([C@H]2C[C@H](O)[C@@H](CO)O2)cc1C(F)(F)F | -2 | -1 | 2µM*! | -6% | -13% | i
COc1ccc(-c2[nH]c(-c3ccc(F)cc3)nc2SCC(=O)NC2CCCC2)cc1 | -21 | -30 | 2% | ? | -22% | ?
CN(C(=O)/C=C/c1ccccc1)C1CCCCC1 | 8 | -1 | 36% | -11% | 11µM* | i

High-throughput results from PubChem.
